# Compound activity: PubChem, National Center for Advancing Translational Sciences (NCATS)
# TRHR agonist: qHTS for Small Molecule Agonists and Allosteric Enhancers of Human TRH Receptor: Primary Screen for Agonists; Thyrotropin-releasing hormone receptor (Homo sapiens), P34981; TRHR cells, calcium flux fluo-8, FDSS agonist mode; activation, % at 2 µM; 0.18% of 360,000 active; AID 493084, 2011; in the data active = activation above about 30%; also: 0% is about no effect
#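 Agonist-mode FDSS calcium read (Ex 480/Em 530, 1 s cycles) in 1536-well TRHR cells with fluo-8 dye, after 10-cycle baseline and 23 nL compound addition; TRH at EC20 (10 nM final) added afterwards for the enhancer phase.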
# GLP-1R inv ag: qHTS of GLP-1 Receptor Inverse Agonists (Inhibition Mode). Glucagon-like peptide 1 receptor (Homo sapiens), P43220. HEK293 GLP-1R CRE-luciferase, luminescence, 24 h; GLP-1R form is constitutively active. Potency, µM (highest dose often 38.3 µM), without a hit: top-dose activity change, negative = inhibition, hits mostly inhibitors. 1.6% of 410,000 active; also: potency is read from the fitted curve at half-maximal effect; % is scaled to controls: 0 for no effect and ±100 for the full control effect; nearly all actives have a fitted effect of over 55% in size
# Target sequence (P43220 whole entry, looked up): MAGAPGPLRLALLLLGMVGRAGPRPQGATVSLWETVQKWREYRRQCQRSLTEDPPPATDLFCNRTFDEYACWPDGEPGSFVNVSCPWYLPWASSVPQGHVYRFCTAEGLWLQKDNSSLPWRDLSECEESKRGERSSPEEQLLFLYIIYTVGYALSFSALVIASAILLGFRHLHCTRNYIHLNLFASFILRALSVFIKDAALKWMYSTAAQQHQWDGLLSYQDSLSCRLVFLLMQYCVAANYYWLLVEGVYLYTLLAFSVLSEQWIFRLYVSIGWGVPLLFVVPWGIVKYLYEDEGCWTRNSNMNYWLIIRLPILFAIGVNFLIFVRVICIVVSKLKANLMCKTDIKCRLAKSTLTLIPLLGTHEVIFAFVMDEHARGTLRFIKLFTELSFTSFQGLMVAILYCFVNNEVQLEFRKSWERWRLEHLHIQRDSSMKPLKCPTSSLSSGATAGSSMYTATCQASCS
#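 Constitutively active GLP-1R drives a cAMP-responsive luciferase in stably transfected HEK293 cells; test compounds are added after overnight (12 h) attachment and left 24 hr, and signal loss in luminescence marks inhibition.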
# GLP1R ag: qHTS of GLP-1 Receptor Agonists. Potency, µM (highest dose often 45.6 µM), for the others: at the highest dose activation, actives largely listed as activators. AID 624172, 2012. 0.007% of 380,000 active. HEK293 GLP-1R CRE-luciferase, luminescence, 4-6 h; cells express a hypersensitive GLP-1R form; also: potency is read from the fitted curve at half-maximal effect; % of control where 0% means no effect
# PTHR1 ag: qHTS for PTHR1 Agonists: Primary Screen; HEK293 GP2 PTHR1 cells, GloSensor cAMP luminescence, 1 h; Parathyroid hormone/parathyroid hormone-related peptide receptor (Homo sapiens), Q03431; AID 743266, 2014; Potency, µM (top dose mostly 115 µM), inactives show at the top dose activation, usual class: activators; 0.075% of 410,000 active; also: potency is read from the fitted curve at half-maximal effect; nearly all actives have a fitted effect of over 55% in size
#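 HEK-293-derived GP2 cells expressing PTHR1 and a GloSensor cAMP reporter, 3,000/well, plated overnight, given luciferin plus IBMX (each 0.5 mM as added) for 1 h at 37 °C, then compound for 1 h at 37 °C. Luminescence was read after 15 min at room temperature.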
# TRHR PAM: qHTS for Small Molecule Agonists and Allosteric Enhancers of Human TRH Receptor: Primary Screen for Enhancers | TRHR cells, fluo-8 calcium fluorescence, EC20 TRH enhancement | 0.66% of 360,000 active | enhancement, % at 2 µM | Thyrotropin-releasing hormone receptor (Homo sapiens), P34981 | AID 493056, 2011; in the data active = enhancement above about 30%; also: 0% is about no effect
#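 Enhancer read-out: after compound pinning and an initial kinetic agonist-mode read, an EC20 of TRH (10 nM final) was injected and fluo-8 calcium signal (Ex 480/Em 530) followed at 1 s/cycle for 100 cycles in TRHR-expressing cells.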
# HEK293 tox: qHTS of GLP-1 Receptor Inverse Agonists: Cytotox Screen; Potency, µM (series often up to 38.3 µM), for the others: top-dose activity change, negative = inhibition, most hits filed as inhibitors; HEK293 cAMP-luciferase reporter cells, luminescence, 24 h; 0.13% of 410,000 active;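 also: loss of luciferase light is scored as toxicity; potency is read from the fitted curve at half-maximal effect; % is scaled to controls: 0 for no effect and ±100 for the full control effect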
#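 To flag toxic compounds, the library was rerun on cells for 24 hr at 37 deg C and 5% CO2. Viability-linked luminescence was captured 12 min after adding luciferase detection reagent.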
# * hit, by the source's call; i = inactive; ? = inconclusive; . = no result given; [ ] = dose if it differs, or a comment. Hits are enriched below; roughly 2.4% of the tested compounds scored in any of these assays. Unless noted, calls follow the shape of the dose curve; as a rule, active = well fitted curve in the direction sought with a large enough effect; inconclusive = small, poorly fitted or top-dose-only effect, or another doubt; inactive = no such curve, though single readings can be large; an effect the other way counts as inactive or inconclusive.
SMILES,TRHR agonist,GLP-1R inv ag,GLP1R ag,PTHR1 ag,TRHR PAM,HEK293 tox
Cc1ccc(S(=O)(=O)NCc2ccco2)cc1C(N)=O,-1,-8%[7.66 µM],4%,i,1,-1%[7.66 µM]
COc1ccc(C=Nc2cccnc2N)cc1,4,22%,8%,i,-2,141%
CCOc1ccc(CCN2C(=S)N([C@@H](CC(C)C)CN3CCCC3CN3C(=S)NC[C@@H]3Cc3ccc(O)cc3)C[C@@H]2Cc2ccccc2)cc1 (some centres not stated),.,11µM*,-1%,i,.,1%
O=C(NNC1=C(C(=O)C(F)(F)F)CCC1)c1cccc(Cl)c1,0,2.8µM*,1%,-25%[57.5 µM],2,?
N#CC1=C(N)C2=C(N3CCCCC3)CCCC2C1(C#N)C#N (configuration not stated),1,0%,-12%,i,3,81%
CC(C)NC(=S)N1CCC(Cc2ccccc2)CC1,0,?,-2%,-6%,7,-8%
CN(C(=O)CCNC(=O)Cn1cnc2ccccc2c1=O)c1ccc(Br)cc1,0,3%,3%,i,10,11%
CCCn1c(SCc2nc(-c3ccccc3OCC)no2)nnc1-c1ccc(Cl)cc1,2,10µM*,.,-31%,7,-14%
COc1ccc(S(=O)(=O)N2CCCCC2C(=O)O)cc1OC (configuration not stated),0,10%,-19%,i,33*,2%
CCN1CCN(c2cc(C)c3cc(NC(=S)NCCCN4CCc5ccccc5C4)ccc3n2)CC1,0,?,18%,i,-4,?
O=C(N=c1ccn(-c2nc3ccccc3nc2NS(=O)(=O)c2ccccc2)cc1)c1ccccc1Cl,5,4%,0%,-17%,39*,7%
O=C(NC1CCN(C(=O)Nc2ccc(F)cc2)CC1)c1cccc(F)c1,0,4%,9%,-1%,6,0%
COCCn1c(C)cc(C(=O)CSc2nnc(C)s2)c1C,0,1.3µM*,-11%,-29%[57.5 µM],5,-1%
Cc1ccc(NC2CCCN(C(=O)c3cccc4nccnc34)C2)cc1C (configuration not stated),0,0%,5%,-20%,-1,-1%
Cc1ccccc1Nc1nc2ccccc2s1,0,11µM*,2%,i,9,0%
O=S(=O)(Cc1cc(-c2ccccc2)no1)c1ccccc1,0,-5%,?,-35%,-2,1%
COc1cc(/C=C/c2ccc3cccc(O)c3n2)cc(Br)c1OC,1,4.5µM*,?,-11%,-4,?
Cc1ccc(NC(=O)CSc2ccccc2)cc1S(=O)(=O)N1CCCCC1,1,7.9µM*,0%,i,-3,-6%
COc1cc(C)ccc1OCc1cc(C(=O)N2CCCCCCC2)no1,-1,?,8%,-15%,39*,0%
CCN(CC(=O)Nc1ccc(NC(C)=O)cc1)C(=O)c1ccc(NC2CC2)c([N+](=O)[O-])c1,0,5%,2%,-6%,1,-38%
COc1cc(OC)cc(C(=O)NCC(=O)OCC(=O)Nc2ccc3c(c2)OCO3)c1,-1,1%[0.307 µM],4%,-1%,3,7%[0.307 µM]
CCCCCn1c(SCC#N)nc2cc(C(=O)NCC3CCCO3)ccc2c1=O (configuration not stated),0,7%,-1%,-8%[57.5 µM],-6,-3%
CC1=CC2=NC(=O)/C(=C/c3coc4ccc(Cl)cc4c3=O)C(=N)N2O1,185*,-25%,10%,-30%,28,?
Cc1ccccc1Cn1cc(NC(=O)c2noc3c2CC(C(C)(C)C)CC3)cn1 (configuration not stated),0,0%,0%,i,24,2%
Cc1cc(Br)ccc1NC(=O)CNC(=O)CN1C(=O)NC2(CCCCCC2)C1=O,0,-17%,0%,i,2,0%
SMILES,TRHR agonist,GLP-1R inv ag,GLP1R ag,PTHR1 ag,TRHR PAM,HEK293 tox
COc1cc(OC)cc(-c2nnc(SCC(=O)N(Cc3ccccc3)C(C)(C)C)o2)c1,1,8.9µM*,4%,-5%[57.5 µM],-6,8%
COc1cc(/C=C(\C#N)c2nc3ccccc3[nH]2)cc(OC)c1O,65*,21%,25%,i,8,-5%
COc1ccccc1NC(=O)CN1C(=O)CC(c2ccc(C)c(C)c2)=Nc2ccccc21,0,10µM*,.,-12%,1,-11%
Cc1ccc(NC(=O)c2ccc(OCC3CCCO3)cc2)nc1 (configuration not stated),0,?,-17%,-33%,9,-5%
O=C(N/N=C\c1c(O)ccc2ccccc12)c1cncc(Br)c1,105*,?,5%,-20%,38*,267%
Cc1nn(C(C)C(=O)NC2CCCCC2)c(=O)c2c1sc1ccccc12 (configuration not stated),1,-1%,.,i,3,4%
Cc1ccc(OCCNC(=O)c2cccc(S(=O)(=O)NCc3ccccc3)c2)cc1,0,5µM*,4%,-38%,8,?
O=S1(=O)CCN2C(c3cccc4ccccc34)=CSC2=N1,0,7%,7%,-8%,-9,0%
O=C(CN1C(=O)c2ccccc2C1=O)Nc1cc(C(=O)O)cc(C(=O)O)c1,0,26%,-1%,i,0,22%
O=C(Nc1ccc(F)cc1)C(Cc1ccccc1)n1cccc1 (configuration not stated),1,13µM*,12%,-27%,-6,-5%
CCn1c(/C=C/c2ccc(O)c(O)c2)nc2ccccc2c1=O,8,18%,-1%,-12%,34*,42%
NC(=O)c1oc2ccccc2c1NC(=O)CN1CCCCC1,0,12%,-4%,i,-8,-1%
Cc1cc(NC(=O)CON=C(N)CC(=O)Nc2ccccc2Cl)ccc1Br,0,10µM*,4%,-17%,-6,-3%
CCC(c1nnnn1C1CCCC1)N1CCN(c2ccccc2)CC1 (configuration not stated),2,-10%,0%,-4%,1,-1%
O=C1COc2ccc(C(=O)COC(=O)Cc3ccc(Cl)cc3)cc2N1,1,3%,5%,-15%,36*,-1%
